Experiment in all cases: NCI-60 one-dose screen, 48 h (100 = growth as untreated, 0 = no growth, -100 = all killed)
Holding throughout (settings): 10 µM unless noted

Assay [1] has as its system NCI-H23 lung.
Assay [2] relates to NCI-H226 lung.
Assay [3] concerns NCI-H322M lung.
Assay [4] concerns HOP-62 NSCLC.
The test system of assay [5] is NCI-H460 lung.
The test system of assay [6] is HOP-92 NSCLC.
The subject of assay [7] is NCI-H522 lung.
For assay [8], the system named is A549/ATCC NSCLC.
Assay [9] concerns 786-0 renal.
The subject of assay [10] is DU-145 prostate.
In assay [11] the test system is K-562 leukemia.
The test system of assay [12] is MALME-3M melanoma.
Assay [13] deals with MDA-MB-231 breast.
Assay [14] concerns RXF 393 renal.
In assay [15] the test system is SF-268 CNS.
In assay [16] the test system is SF-295 CNS.
Assay [17] concerns SF-539 CNS.
Assay [18] concerns UACC-257 melanoma.
Assay [19] deals with M14 melanoma.
Assay [20] concerns COLO 205 colon.

Here are results for 8 compounds from PubChem BioAssay (NCI).

About 83,000 compounds went through this panel and 20% of them were active in at least one assay; those are over-represented in the sample as a whole.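 Single-dose data. Exposure time 48 hours. Values below 10 considered active.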 A number with no mark means an inactive call. Calls of active or inactive are those of the source.

Regarding `CCCCNC1=C(OCC)C(=O)c2ccccc2C1=O`, the growth in assay [1] is 83.5%; in [2], 105%; in assay [3], 103%; in assay [4], 125%; in assay [5], 92.6%; in [6] it was 74.5%. The growth was 98.4% in [7]; 99.2% in assay [8]; 94.8% in assay [9]; 104% in assay [10]; 126% in assay [11]; 121% in [12]. Further, the growth is 98.9% in [13]; 92.8% in [14]; 97.3% in [15]; 103% in assay [16]; 112% in assay [17]; 95.7% in [18]. Also, the growth in assay [19] was 95.5%.

Take `FC(F)(F)c1[nH]ncc1-c1nc2c(N3CCCCC3)cc3[nH]ncc3c2c2c1CCCC2`: the growth in assay [1] is -9.72% (active); in assay [2], 2.93% (active); in assay [3] it was -2.53% (active); in assay [4], -8.3% (active); in assay [5] it was 3.42% (active); in assay [6], -10.2% (active). Moreover, the growth in assay [7] was -28.4% (active); in assay [8], 5.13% (active); in assay [9] it was -1.84% (active); in [10] it was 10.2%; in [11], 14.1%; in [12] it was 0.904% (active). The growth in assay [13] was 3.41% (active); in assay [14], -92% (active); in assay [15], -11.7% (active); in assay [16], 7.04% (active); in assay [17], -72.2% (active); in [18] it was 0.68% (active). Besides, in [19], the growth was 2% (active).

Regarding `CN1CCN(CCCOc2ccc3ncnc(Nc4ccc(Oc5cccc(F)c5)c(Cl)c4)c3c2)CC1`, the growth was 50.8% in [1]; 88.4% in assay [2]; 22.1% in assay [3]; 48.7% in assay [4]; -62.8% (active) in [5]; 31.4% in assay [6]. Further, the growth in [7] is 22%; in assay [8], 21.1%; in assay [9], -3.9% (active); in assay [20], -37% (active); in assay [10], 15.2%; in [11], -30% (active). For the same compound, the growth in [12] was -72.4% (active); in assay [13] it was -65.4% (active); in assay [14], -55.7% (active); in assay [15] it was 40.5%; in assay [16] it was -35% (active); in [17], -75.1% (active). In addition, the growth in assay [18] was -59.6% (active); in [19] it was -75.7% (active).

Consider `Cc1c(N2CN3C[C@H](C)N4CN(c5c(C)n(C)n(-c6ccccc6)c5=O)CN5C[C@@H](C)N(C2)C3C54)c(=O)n(-c2ccccc2)n1C` (some centres undefined), for which the growth is 95.1% in assay [1]; 101% in [2]; 103% in assay [3]; 103% in [4]; 101% in [5]; 90.8% in assay [6]. Also, the growth is 98.9% in [7]; 106% in assay [8]; 102% in assay [9]; 112% in assay [10]; 17.9% in assay [11]; 104% in assay [12]. The growth in [13] was 117%; in assay [14] it was 101%; in assay [15], 100%; in assay [16] it was 99.3%; in assay [17] it was 91.2%; in [18] it was 105%.

As for `COc1ccc(OC)c(-c2cn3nc(-c4c[nH]c5ccc(Br)cc45)sc3n2)c1`, the growth in [1] was 25%; in assay [2] it was 89.9%; in assay [3] it was 50.6%; in assay [4] it was 60.9%; in assay [5], -32.4% (active); in [6], 46.5%. Further, the growth in [7] is 8.67% (active); in assay [8], 14.5%; in [9] it was 49.3%; in assay [20] it was 29.8%; in assay [10], 29.3%; in assay [11], 5.98% (active). Also, the growth is 52.2% in [12]; 9.49% (active) in [13]; 67.8% in [14]; 18.3% in assay [15]; 54.1% in [16]; -12.8% (active) in [17]. Also, the results for the growth in assay [18] and in assay [19] were 84.9% and 12.7%, respectively.

Consider `Cc1ccc(S(=O)(=O)n2cc(C3C(Cl)C(=O)N3c3ccc(N4CCOCC4=O)cc3)c3ccccc32)cc1` (centres undefined), for which the growth in [1] was 52.5%; in assay [2] it was 72.3%; in [3], 86.7%; in assay [4] it was 67.6%; in assay [5], 97.2%; in assay [6] it was 49.8%. The growth was 63.7% in assay [7]; 79.6% in assay [8]; 86% in [9]; 63.6% in [10]; 22.5% in [11]; 56.4% in assay [12]. Besides, the growth in [13] was 16.5%; in assay [14] it was 65.5%; in [15], 57.9%; in [16], 82.5%; in [17], 28.1%; in assay [18], 74.3%. Besides, the growth in assay [19] is 25.7%.

For `N#Cc1c(-c2ccccc2)nc2c(c(-c3ccccc3)nn2-c2ccccc2)c1-c1ccc(N2CCOCC2)cc1`, the growth in assay [1] is 96.9%; in assay [2], 92.7%; in assay [3], 92.3%; in [4] it was 95.3%; in assay [5], 92.5%; in [6], 85.8%. The growth in [7] is 92%; in [8], 77.2%; in assay [9], 86.3%; in [20], 79.6%; in assay [10], 91.5%; in assay [11] it was -20% (active). Moreover, the growth in assay [12] is 104%; in [13], 97.3%; in assay [14], 95%; in assay [15], 104%; in assay [16], 107%; in [17] it was 93.7%. Moreover, the results for the growth in assay [18] and in assay [19] were 101% and 92.3%, respectively.

As for `C=CC(=O)N1CCN(c2ccc3cccc(NC(=O)c4cnc(C)cn4)c3n2)CC1`, the growth was 66.7% in [1]; 42.9% in [2]; 21.2% in assay [3]; 41.1% in [4]; 34.7% in [5]; 42.7% in assay [6]. Moreover, the growth in [7] is 10.4%; in [8], 27.3%; in [9], 24.8%; in [10] it was 29.1%; in [11] it was 36.5%; in assay [12], 30.5%. In addition, the growth in assay [13] was 36.7%; in [14] it was 11.4%; in [15], 37.6%; in assay [16], 61.5%; in assay [17], 35.1%; in assay [18] it was 37.2%. Also, the growth in assay [19] is 41.2%.
